Assay results from PubChem BioAssay.
The source made the active and inactive calls.

How the values were obtained:
[1] = E. coli DRC41 culture turbidity changes, primary screen, E. coli filamentation inducer project, strain DRC41, OD650, 48 h (AID 1152);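 note: E. coli MC1000 strain DRC41 lacking acrAB efflux pump and sulA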; conditions: E. coli DRC41 (acrAB sulA), higher = more signal, called active from +8 up or from −8 down
[2] = small-molecule binders of probe aLefty1, primary screen, biochemical, small-molecule microarray, 635/667 nm fluorescence (AID 1153); conditions: higher = more signal;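 note: score merges spot fluorescence with signal-to-noise ratio from the scanned slide images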
[3] = PSAC antagonists in infected red cells, primary screen, cell-based, P. falciparum Indochina, OD700, 1 h (AID 1154); conditions: P. falciparum Indochina infected RBC osmotic lysis, higher = more signal, called active from +8 up or from −8 down
[4] = PSAC antagonists in infected red cells, primary screen, cell-based, P. falciparum Indochina, OD700, 2 h (AID 1155);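 note: lysis reports solute entry through the parasite surface anion channel PSAC; channel blockers reduce lysis of infected cells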; conditions: P. falciparum Indochina infected erythrocytes, osmotic lysis OD700; higher = more signal, called active from +8 up or from −8 down
[5] = osmotic lysis modulators in infected erythrocytes, primary screen, PSAC antagonist project, cell-based, P. falciparum Indochina, OD700, 3 h (AID 1156); conditions: higher = more signal, called active from +8 up or from −8 down
[6] = PSAC antagonists in infected red cells, primary screen, cell-based, P. falciparum Indochina, OD700, 18 h (AID 1157); conditions: P. falciparum Indochina infected erythrocytes, osmotic lysis OD700, 18 h; higher = more signal, called active from +8 up or from −8 down
[7] = modulators of S6 phosphorylation in cells, primary screen, cell-based, A549, cytoblot, luminescence, serum-stimulated (AID 1158); conditions: A549 phospho-S6 cytoblot, 5 h, higher = more signal;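 note: serum-stimulated A549 lung adenocarcinoma cells; signal is phosphorylated S6 detected by cytoblot immunostaining with HRP secondary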
[8] = molecular target: NADPH oxidase 2 (Homo sapiens) (UniProt P04839); test: NOX2-dependent H2O2 signal modulators, primary screen, NOX inhibitor project, cell-based, HEK293-NOX2, PMA-stimulated, Amplex Red fluorescence (AID 1159); conditions: 45 min, higher = more signal, called active from +8 up or from −8 down; note: test concentration not given here
[9] = molecular target: NADPH oxidase 4 (Homo sapiens) (UniProt Q9NPH5); test: NOX4-dependent H2O2 signal modulators, primary screen, NOX inhibitor project, cell-based, HEK293-NOX4, tetracycline-induced, Amplex Red fluorescence (AID 1160); conditions: 45 min, higher = more signal, called active from +8 up or from −8 down
[10] = molecular target: NADPH oxidase 5 (Homo sapiens) (UniProt Q96PH1); test: NOX5-dependent H2O2 signal modulators, primary screen, NOX inhibitor project, cell-based, HEK293-NOX5, Amplex Red fluorescence (AID 1161); conditions: HEK293-NOX5, ionomycin, 45 min, higher = more signal
[11] = A549 cell viability effects, profiling panel, calcein-AM fluorescence, 48 h, basal (AID 1162); conditions: higher = more signal; note: test concentration not given here
[12] = adipocyte viability effects, profiling panel, cell-based, 3T3-L1 adipocytes, calcein-AM fluorescence, 48 h, basal (AID 1163); conditions: 3T3-L1 adipocytes viability, higher = more signal; note: test concentration not given here
[13] = HepG2 cell viability effects, profiling panel, calcein-AM fluorescence, 48 h, basal (AID 1164); conditions: higher = more signal; note: test concentration not given here
[14] = MM1S cell viability effects, profiling panel, calcein-AM fluorescence, 48 h, basal (AID 1165); conditions: higher = more signal;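 note: viability of MM1S multiple myeloma cells under basal unstimulated conditions; test concentration not given here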
[15] = basal RPMI8226 viability, no added stimulus, profiling panel, cell-based, calcein-AM fluorescence, 48 h, PK04 Diversity Set (AID 1166); conditions: RPMI8226 myeloma viability, higher = more signal;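 note: cells grown under basal conditions without added stimulus; test concentration not given here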
[16] = basal HepG2 mitochondrial membrane potential changes, profiling panel, cell-based, JC-1 fluorescence, 24 h, 100 nL compound (AID 1167); conditions: higher = more signal; note: test concentration not given here
[17] = basal 3T3-L1 adipocyte mitochondrial potential changes, profiling panel, cell-based, JC-1 fluorescence, 3T3-L1 adipocytes, 24 h, 100 nL compound (AID 1168); conditions: JC-1 mitochondrial fluorescence, higher = more signal, called active from +8 up or from −8 down; note: test concentration not given here
[18] = basal RPMI8226 mitochondrial membrane potential changes, profiling panel, cell-based, JC-1 fluorescence, 24 h, 100 nL compound (AID 1169); conditions: RPMI8226 myeloma, JC-1 mitochondrial potential fluorescence, higher = more signal; note: test concentration not given here
[19] = basal MM1S mitochondrial membrane potential changes, profiling panel, cell-based, JC-1 fluorescence, 24 h, 100 nL compound (AID 1170); conditions: higher = more signal; note: test concentration not given here
[20] = A549 lung cancer cell viability effects, profiling panel, resazurin fluorescence, 24 h, PK04 Diversity Set (AID 1171); conditions: higher = more signal, called active from +8 up or from −8 down; note: test concentration not given here

Sequence of NADPH oxidase 5 (Homo sapiens) (Q96PH1 whole entry, looked up): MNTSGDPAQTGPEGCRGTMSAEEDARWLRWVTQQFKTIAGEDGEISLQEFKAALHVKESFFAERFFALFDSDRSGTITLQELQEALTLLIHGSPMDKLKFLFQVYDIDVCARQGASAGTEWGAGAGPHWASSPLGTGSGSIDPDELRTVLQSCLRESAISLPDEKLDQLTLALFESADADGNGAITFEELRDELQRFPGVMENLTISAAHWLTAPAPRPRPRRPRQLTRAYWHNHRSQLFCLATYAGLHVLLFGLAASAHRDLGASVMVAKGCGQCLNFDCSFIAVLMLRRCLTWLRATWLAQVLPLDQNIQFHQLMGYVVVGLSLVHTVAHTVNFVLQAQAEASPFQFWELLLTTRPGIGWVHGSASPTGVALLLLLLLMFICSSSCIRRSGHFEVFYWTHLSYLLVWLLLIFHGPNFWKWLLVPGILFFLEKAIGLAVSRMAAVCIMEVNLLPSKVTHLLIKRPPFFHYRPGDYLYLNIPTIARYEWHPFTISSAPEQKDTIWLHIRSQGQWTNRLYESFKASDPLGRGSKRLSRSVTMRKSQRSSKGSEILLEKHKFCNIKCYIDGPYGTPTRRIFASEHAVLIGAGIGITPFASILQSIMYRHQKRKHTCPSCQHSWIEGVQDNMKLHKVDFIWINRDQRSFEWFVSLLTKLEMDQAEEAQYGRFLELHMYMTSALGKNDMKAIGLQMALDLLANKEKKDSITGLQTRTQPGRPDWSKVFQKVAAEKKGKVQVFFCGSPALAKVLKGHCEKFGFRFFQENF
Sequence of NADPH oxidase 4 (Homo sapiens) (Q9NPH5 whole entry, looked up): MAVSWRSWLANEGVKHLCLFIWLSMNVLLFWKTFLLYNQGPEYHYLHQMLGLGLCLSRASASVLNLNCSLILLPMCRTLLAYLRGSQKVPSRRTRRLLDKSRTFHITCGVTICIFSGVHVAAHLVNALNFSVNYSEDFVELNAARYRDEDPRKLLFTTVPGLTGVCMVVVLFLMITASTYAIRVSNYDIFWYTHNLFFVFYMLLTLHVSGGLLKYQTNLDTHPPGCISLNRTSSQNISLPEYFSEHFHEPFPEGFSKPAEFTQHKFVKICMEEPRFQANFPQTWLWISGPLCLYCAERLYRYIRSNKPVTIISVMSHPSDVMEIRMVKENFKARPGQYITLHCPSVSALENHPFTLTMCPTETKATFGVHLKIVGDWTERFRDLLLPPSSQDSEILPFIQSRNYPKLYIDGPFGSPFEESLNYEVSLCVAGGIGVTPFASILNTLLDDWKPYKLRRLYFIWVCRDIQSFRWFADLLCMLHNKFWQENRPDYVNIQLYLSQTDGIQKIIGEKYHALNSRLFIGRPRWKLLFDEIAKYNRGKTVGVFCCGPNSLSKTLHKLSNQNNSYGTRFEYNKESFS
Sequence of NADPH oxidase 2 (Homo sapiens) (P04839 whole entry, looked up): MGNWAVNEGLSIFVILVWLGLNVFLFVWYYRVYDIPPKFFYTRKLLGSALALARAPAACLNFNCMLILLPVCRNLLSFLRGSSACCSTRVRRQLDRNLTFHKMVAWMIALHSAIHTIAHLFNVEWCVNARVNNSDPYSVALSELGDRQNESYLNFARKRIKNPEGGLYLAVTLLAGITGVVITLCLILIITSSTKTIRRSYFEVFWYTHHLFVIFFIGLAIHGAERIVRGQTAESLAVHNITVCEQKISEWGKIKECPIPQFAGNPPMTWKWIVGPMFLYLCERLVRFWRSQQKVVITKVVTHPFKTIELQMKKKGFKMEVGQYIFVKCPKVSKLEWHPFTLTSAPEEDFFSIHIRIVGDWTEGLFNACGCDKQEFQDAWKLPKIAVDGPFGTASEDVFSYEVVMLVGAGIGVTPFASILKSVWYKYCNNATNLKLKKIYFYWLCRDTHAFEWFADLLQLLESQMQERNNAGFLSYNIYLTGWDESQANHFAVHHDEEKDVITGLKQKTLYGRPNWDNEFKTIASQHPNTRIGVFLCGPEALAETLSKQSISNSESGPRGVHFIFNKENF

| SMILES | z-score [1] | composite z-score [2] | z-score [3] | z-score [4] | z-score [5] | z-score [6] | z-score [7] | z-score [8] | z-score [9] | z-score [10] | z-score [11] | z-score [12] | z-score [13] | z-score [14] | z-score [15] | z-score [16] | z-score [17] | z-score [18] | z-score [19] | z-score [20] |
| --- | --- | --- | --- | --- | --- | --- | --- | --- | --- | --- | --- | --- | --- | --- | --- | --- | --- | --- | --- | --- |
| CN(C)CCCCNC(=O)[C@H]1C[C@H]2C(=O)N[C@@H](CCCCN(C)C)C(=O)N2[C@H]1c1cccc(OCCO)c1 | 0.357 (inactive) | -0.546 | 0.72 (inactive) | -0.0174 (inactive) | -0.71 (inactive) | -0.0919 (inactive) | -0.518 | 0.731 (inactive) | 0.756 (inactive) | -0.151 | -0.317 | 0.0593 | -0.269 | -0.0355 | 0.495 | 0.13 | 0.429 (inactive) | 0.426 | 0.23 | 0.471 (inactive) |
| CCOC(=O)[C@H]1C/C=C/C[C@H](C(=O)OCC)C(=O)O[C@H]2[C@@H](OC)O[C@H](CO)[C@@H](OC(=O)Nc3ccc(OC)cc3)[C@@H]2OC1=O | 1.04 (inactive) | 0.104 | 0.736 (inactive) | -0.0928 (inactive) | -0.0986 (inactive) | 0.385 (inactive) | -0.0056 | -2.43 (inactive) | -1.29 (inactive) | -1.99 | 2.98 | 0.202 | 1.12 | -0.465 | -0.274 | 1.89 | 1.84 (inactive) | -0.292 | -0.998 | -1.29 (inactive) |
| COC(=O)C[C@H]1O[C@]2(C(=O)N(C)c3ccccc32)[C@@H](C)[C@@H]1[Si](C)(C)c1ccc(C)cc1 | 1.6 (inactive) | -0.0789 | 2.58 (inactive) | 0.894 (inactive) | 0.0094 (inactive) | 0.426 (inactive) | 0.559 | 0.626 (inactive) | 0.00059 (inactive) | -1.59 | -1.55 | 0.163 | -0.151 | -1.5 | -4.12 | -0.39 | 0.329 (inactive) | -0.991 | 0.413 | -0.447 (inactive) |
| COCCOC(=O)N1C(=O)[C@@]2(c3cc(C#Cc4ccc(OC)cc4)ccc31)[C@H](C(=O)NC[C@H](O)c1ccccc1)[C@H]1C(=O)O[C@H](c3ccccc3)[C@H](c3ccccc3)N1[C@@H]2c1ccc(O)cc1 | -0.16 (inactive) | 0.289 | 1.48 (inactive) | 0.702 (inactive) | -0.784 (inactive) | 0.704 (inactive) | 0.236 | 1.04 (inactive) | 0.0374 (inactive) | 0.00809 | -0.24 | 0.711 | -0.862 | -2.08 | -2.34 | -2.11 | 1.54 (inactive) | -0.723 | 0.122 | 0.397 (inactive) |
| Cc1ccc(S[C@]2(C(=O)NC(C)C)CC(=O)N(Cc3ccccc3C(F)(F)F)[C@@H]2c2ccc(CO)cc2I)cc1 | 0.346 (inactive) | 0.135 | 11.2 (active) | 0.141 (inactive) | 1.03 (inactive) | -0.945 (inactive) | 2.05 | 0.95 (inactive) | -3.44 (inactive) | -1.78 | 0.0252 | 0.384 | -0.933 | -2.38 | -3.2 | -0.361 | -0.123 (inactive) | -0.399 | -2.48 | 1.32 (inactive) |
| CCCNC(=O)[C@@]1(c2ccc([N+](=O)[O-])cc2)CC(=O)N(C2CCCCC2)[C@@H]1c1ccc(CO)cc1I | -0.123 (inactive) | 0.317 | 19.3 (active) | 3.4 (inactive) | 3.38 (inactive) | 0.722 (inactive) | -0.275 | 1.02 (inactive) | 0.187 (inactive) | 1.16 | -0.165 | -0.599 | -0.451 | -3.22 | -1.01 | 0.22 | -1.13 (inactive) | -0.677 | -1.11 | 0.72 (inactive) |
| C=C(COC)/C(=C/C[C@@H](OC(=O)c1ccncc1)c1ccc(OCCO)cc1)c1cnc2ccccc2c1 | 0.634 (inactive) | 0.497 | 23.1 (active) | 5.56 (inactive) | 1.59 (inactive) | 1.19 (inactive) | -0.0567 | -1.17 (inactive) | -0.596 (inactive) | -1.84 | 0.101 | 1.48 | -0.0465 | -0.289 | -0.594 | 1.86 | -0.892 (inactive) | 0.674 | 0.464 | 0.549 (inactive) |
| O=C(NC1CC1)[C@@H]1c2ccccc2C(=O)N(Cc2ccccc2)[C@H]1c1ccc(CO)cc1 | 0.651 (inactive) | 0.0191 | 2.58 (inactive) | 0.258 (inactive) | 1.38 (inactive) | 0.0604 (inactive) | 0.666 | -0.962 (inactive) | 0.623 (inactive) | -1.52 | 1.3 | -0.429 | 1.46 | 0.293 | 0.217 | 2.33 | 1.07 (inactive) | 0.135 | -0.319 | 0.139 (inactive) |
| COCCOC(=O)N1C(=O)[C@@]2(c3cc(C#CC4=CCCCC4)ccc31)[C@H](C(=O)N1CCN(c3ncccn3)CC1)[C@H]1C(=O)O[C@H](c3ccccc3)[C@H](c3ccccc3)N1[C@@H]2c1ccc(O)cc1 | -0.386 (inactive) | 0.315 | 1.65 (inactive) | 1.5 (inactive) | 0.116 (inactive) | 0.824 (inactive) | 1.13 | 1.11 (inactive) | 0.482 (inactive) | 1.2 | 0.463 | 0.218 | 1.15 | 0.269 | -0.802 | -1.16 | 0.207 (inactive) | -0.31 | -1.3 | -0.869 (inactive) |
